Laboratory results as given in the supplement of paper PMC12350171.
Counter-ions that a name gives are not always drawn. Unmarked numbers belong to inactive results.

Experiments:
Settings in all cases: 20 µM
[1] = test system: Salmonella enterica typhimurium; test: growth AUC normalised to DMSO control (fraction of control); higher = less growth inhibition, active = hit call of the paper
Method in brief: (§1)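 Pathogens were passaged twice under anaerobic conditions, then inoculated into pre-reduced mGAM plates at a starting OD578 of 0.01, with compound at 20 μM and 1% DMSO, and sealed with breathable membranes. For Haemophilus parainfluenzae, the medium was supplemented with hemin and NAD. OD578 was read every hour for 24 h in three biological replicates. Growth-curve AUC was calculated by the trapezoidal rule up to the exponential-to-stationary transition and normalised to DMSO controls on the same plate.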

Shigella flexneri = test: as above
Method in brief: as §1

Vibrio cholerae = test: as above
Method in brief: as §1

[2] = test system: Yersinia pseudotuberculosis; test: as above
Method in brief: as §1

P. vulgatus RND KO = test: growth AUC normalised to DMSO control (median) (fraction of control); higher = less growth inhibition, active = hit call of the paper
Method in brief: (§2)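 After two overnight anaerobic passages, strains were inoculated at OD578 0.01 into mGAM in 96-well plates containing approved-drug library compounds at 20 μM and 1% DMSO. Growth was followed by reading OD578 hourly for 24 h within an anaerobic incubator. Area under the curve, taken by the trapezoidal rule up to the start of stationary phase, was normalised to same-plate vehicle wells, and the median of three biological replicates is listed.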

P. vulgatus WT = test: as above
Method in brief: as §2

[3] = test system: S. enterica typhimurium WT; test: as above
Method in brief: as §2

[4] = test system: S. enterica typhimurium tolC KO; test: as above
Method in brief: as §2
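For growth AUC normalised to DMSO control (median) in this document: active when median AUC fell below 0.1.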

| SMILES | growth AUC normalised to DMSO control [1] | growth AUC normalised to DMSO control (Shigella flexneri) | growth AUC normalised to DMSO control (Vibrio cholerae) | growth AUC normalised to DMSO control [2] | growth AUC normalised to DMSO control (P. vulgatus RND KO) | growth AUC normalised to DMSO control (P. vulgatus WT) | growth AUC normalised to DMSO control [3] | growth AUC normalised to DMSO control [4] |
| --- | --- | --- | --- | --- | --- | --- | --- | --- |
| CCCN(CCC)S(=O)(=O)c1ccc(C(=O)O)cc1 [Probenecid] | 1.02 | 1.03 | 1.02 | 1.02 | 1 | 1.02 | 1.02 | 0.895 |
| CC(=O)OCC(CCn1cnc2cnc(N)nc21)COC(C)=O [Famciclovir] | 1.02 | 1.01 | 1.04 | 1.01 | 1.03 | 1.03 | 1 | 0.976 |
| CCOC(=O)C1=C(C)NC(C)=C(C(=O)OC)C1c1cccc(Cl)c1Cl (stereo not drawn) [Felodipine] | 0.987 | 1 | 1 | 0.883 | 1.01 | 1.03 | 1 | 1 |
| Clc1ccc(C(Cn2ccnc2)OCc2csc3c(Cl)cccc23)c(Cl)c1 (stereo not drawn) [Sertaconazole nitrate] | 1.02 | 1.06 | 1.05 | 0.913 | 1 | 1.01 | 1.01 | 0.935 |
| CC(N)CCCC(C)(C)O (stereo not drawn) [Heptaminol hydrochloride] | 1 | 0.999 | 0.986 | 0.997 | 1.01 | 1.05 | 1.01 | 0.996 |
| CN(C)CC/C=C1/c2ccccc2Sc2ccc(Cl)cc21 [Chlorprothixene hydrochloride] | 0.997 | 0.988 | 0.817 (active) | 0.996 | 0.904 | 0.887 | 0.999 | 0.912 |
| Cc1c(Cl)cccc1Nc1ncccc1C(=O)O [Clonixin lysinate] | 1 | 0.989 | 0.94 | 1 | 0.979 | 1 | 1.02 | 0.954 |
| CC(=O)NCCCS(=O)(=O)O [Acamprosate calcium] | 1 | 1.02 | 1 | 0.99 | 1.02 | 1.03 | 1 | 0.996 |
| Nc1nc(=O)c2nc(CNc3ccc(C(=O)N[C@@H](CCC(=O)O)C(=O)O)cc3)cnc2[nH]1 [Folic acid] | 0.991 | 0.99 | 1 | 0.994 | 0.997 | 1 | 0.997 | 1.01 |
| CC(C)NCC(O)COc1ccc(CCOCC2CC2)cc1 (stereo not drawn) [Betaxolol hydrochloride] | 0.998 | 0.988 | 1 | 1 | 1.01 | 1.01 | 1.01 | 1 |
| CC(C)(C(=O)c1cccnc1)c1cccnc1 [Metyrapone] | 0.996 | 0.992 | 0.965 | 0.989 | 0.996 | 0.981 | 1 | 0.996 |
| CNC(=C[N+](=O)[O-])NCCSCc1ccc(CN(C)C)o1 [Ranitidine hydrochloride] | 1 | 1 | 1.01 | 1.01 | 1.01 | 0.985 | 1.02 | 1.01 |
| CN(C)CCOC(c1ccc(Cl)cc1)c1ccccn1 (stereo not drawn) [Carbinoxamine maleate salt] | 1.01 | 1.08 | 1.04 | 0.989 | 1.07 | 1.09 | 1 | 0.997 |
| CC(=O)O[C@]1(C(C)=O)CC[C@H]2[C@@H]3C=C(Cl)C4=CC(=O)[C@@H]5C[C@@H]5[C@]4(C)[C@H]3CC[C@@]21C [Cyproterone acetate] | 1 | 1.01 | 1 | 0.994 | 0.896 | 0.907 | 1 | 0.953 |
| CC(C)(O)c1ccccc1CC[C@@H](SCC1(CC(=O)O)CC1)c1cccc(/C=C/c2ccc3ccc(Cl)cc3n2)c1 [Montelukast] | 1.02 | 1.04 | 1.05 | 1.01 | 0.911 | 0.875 | 1 | 1 |
| CN1[C@@H]2CC[C@H]1C[C@@H](OC(=O)c1c[nH]c3ccccc13)C2 [Tropisetron hydrochloride] | 1.01 | 0.997 | 1.01 | 1 | 1.01 | 1.02 | 1.01 | 1 |

| SMILES | growth AUC normalised to DMSO control [1] | growth AUC normalised to DMSO control (Shigella flexneri) | growth AUC normalised to DMSO control (Vibrio cholerae) | growth AUC normalised to DMSO control [2] | growth AUC normalised to DMSO control (P. vulgatus RND KO) | growth AUC normalised to DMSO control (P. vulgatus WT) | growth AUC normalised to DMSO control [3] | growth AUC normalised to DMSO control [4] |
| --- | --- | --- | --- | --- | --- | --- | --- | --- |
| C#C[C@]1(OC(C)=O)CC[C@H]2[C@@H]3CCC4=CC(=NO)CC[C@@H]4[C@H]3CC[C@@]21CC (mixture of isomers) [Norgestimate] | 0.995 | 0.971 | 0.984 | 0.988 | 0.836 | 0.88 | 0.999 | 0.955 |
| COc1ccccc1N1CCN(CC(O)COc2cccc3ccccc23)CC1 (stereo not drawn) [Naftopidil dihydrochloride] | 1.01 | 1 | 0.894 | 0.991 | 0.933 | 0.971 | 1.01 | 0.914 |
| Cn1cnc([N+](=O)[O-])c1Sc1ncnc2[nH]cnc12 [Azathioprine] | 1 | 0.992 | 1.01 | 1.01 | 0.955 | 0.92 | 1.02 | 0.998 |
| C[N+](C)(C)CCCCCC[N+](C)(C)C [Hexamethonium dibromide dihydrate] | 0.947 | 0.996 | 0.971 | 0.966 | 0.992 | 1 | 0.99 | 1.02 |
| O=C(O)CCNC(=O)c1ccc(/N=N/c2ccc(O)c(C(=O)O)c2)cc1 [Balsalazide disodium salt] | 1.03 | 1.03 | 1.05 | 1 | 1.02 | 1.08 | 0.996 | 1.02 |
| CC(C)(C)NC[C@H](O)COc1nsnc1N1CCOCC1 [Timolol maleate salt] | 0.981 | 1.01 | 1.01 | 0.987 | 1.01 | 1.01 | 0.999 | 0.999 |
| CCCCOc1ccc(OCCCN2CCOCC2)cc1 [Pramoxine hydrochloride] | 0.998 | 1.01 | 1 | 0.983 | 1.04 | 1.03 | 1 | 0.988 |
| COC(=O)[C@H]1[C@H]2C[C@@H]3c4[nH]c5cc(OC)ccc5c4CCN3C[C@H]2C[C@@H](OC(=O)c2cc(OC)c(OC)c(OC)c2)[C@@H]1OC [Reserpine] | 1.02 | 1.05 | 1.06 | 1.02 | 1.04 | 1.05 | 1.02 | 1 |
| C[C@H](N)[C@H](O)c1cccc(O)c1 [Metaraminol bitartrate] | 0.992 | 0.972 | 0.984 | 1.01 | 0.993 | 0.989 | 0.994 | 1 |
| CC(=O)O[C@H]1C(=O)[C@@]2(C)[C@H]([C@H](OC(=O)c3ccccc3)[C@]3(O)C[C@H](OC(=O)[C@H](O)[C@@H](NC(=O)c4ccccc4)c4ccccc4)C(C)=C1C3(C)C)[C@]1(OC(C)=O)CO[C@@H]1C[C@@H]2O [Paclitaxel] | 1.02 | 1.01 | 1.02 | 0.998 | 0.881 | 0.8 | 1.01 | 1.02 |
| O=C1CCc2cc(OCCCCc3nnnn3C3CCCCC3)ccc2N1 [Cilostazol] | 0.985 | 0.971 | 0.958 | 0.989 | 0.975 | 0.98 | 1 | 0.851 |
| C[C@H](CCC(=O)O)[C@H]1CC[C@H]2[C@@H]3C(=O)C[C@@H]4CC(=O)CC[C@]4(C)[C@H]3CC(=O)[C@]12C [Dehydrocholic acid] | 0.98 | 0.968 | 0.983 | 0.957 | 1.01 | 0.983 | 0.999 | 0.66 |
| Cc1cc2c(cc1S(N)(=O)=O)S(=O)(=O)CCC2 [Meticrane] | 1.01 | 0.996 | 1.01 | 1.01 | 1.03 | 1.01 | 1.02 | 1.01 |
| CCCCC[C@H](O)/C=C/[C@H]1[C@H](O)CC(=O)[C@@H]1CCCCCCC(=O)O [Alprostadil] | 0.992 | 0.989 | 0.99 | 0.999 | 0.994 | 1.01 | 1 | 1.01 |
| CC(C)N1CCN(c2ccc(OCC3COC(Cn4cncn4)(c4ccc(Cl)cc4Cl)O3)cc2)CC1 (stereo not drawn) [Terconazole] | 0.962 | 0.982 | 1 | 0.989 | 1.06 | 1.04 | 1.01 | 0.97 |
